# Where a name gives a salt, the structure may show the parent alone. A number with no mark means an inactive call.
# Tested on: MCF10A
# Assay: perturbation Mahalanobis distance of morphological profile vs DMSO controls (Mahalanobis distance (SD units)); higher = stronger morphological change, active = 7 or more
# Conditions: 72 h
# Experimental: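 MCF10A cells were seeded onto drugs dispensed acoustically into 384-well plates, using one dose per drug chosen from its human peak plasma concentration, and incubated for 72 h at 37 °C. Cells were stained for DNA, tubulin and mitochondria and imaged; 78 CellProfiler features were extracted, plate-normalised and compared with DMSO wells.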
# [1] = screen batch: Batch1_Mahalanobis_Distance
# [2] = screen batch: Batch2_Mahalanobis_Distance
SMILES,perturbation Mahalanobis distance [1],perturbation Mahalanobis distance [2]
CCN1CC(CCN2CCOCC2)C(c2ccccc2)(c2ccccc2)C1=O (stereo not drawn) [Doxapram] (66 µM),2.26,2.47
CNNCc1ccc(C(=O)NC(C)C)cc1 [Procarbazine] (13.6 µM),2.07,2.28
CC(C)(C#N)c1cc(Cn2cncn2)cc(C(C)(C)C#N)c1 [Anastrozole] (0.51 µM),3.5,3.49
Cc1cc2cc3c(C)cc(=O)oc3c(C)c2o1 [Trioxsalen] (0.07 µM),2.32,2.45
C[C@]12C=CC(=O)C=C1CC[C@@H]1[C@@H]2[C@@H](O)C[C@@]2(C)[C@H]1CC[C@]2(O)C(=O)CO [Prednisolone] (13.9 µM),4.8,3.8
O=C1c2c(O)ccc(O)c2C(=O)c2c(NCCNCCO)ccc(NCCNCCO)c21 [Mitoxantrone] (3.4 µM),9.47 (active),16.4 (active)
Nc1ccn([C@H]2CC[C@@H](CO)O2)c(=O)n1 [Zalcitabine] (2.4 µM),2.44,3.2
COc1cccc2c1C(=O)c1c(O)c3c(c(O)c1C2=O)C[C@@](O)(C(=O)CO)C[C@@H]3O[C@H]1C[C@H](N)[C@H](O)[C@H](C)O1 [Doxorubicin] (0.18 µM),11.1 (active),16.7 (active)
Cc1c(OCC(F)(F)F)ccnc1CS(=O)c1nc2ccccc2[nH]1 (stereo not drawn) [Lansoprazole] (23 µM),4.87,8.49 (active)
CCC(CC)O[C@@H]1C=C(C(=O)O)C[C@H](N)[C@H]1NC(C)=O [Oseltamivir Acid] (6.45 µM),2.37,3.03
CCN(CC)C(=O)/C(C#N)=C/c1cc(O)c(O)c([N+](=O)[O-])c1 [Entacapone] (6.6 µM),1.99,2.48
CCOC(=O)c1ncn2c1CN(C)C(=O)c1cc(F)ccc1-2 [Flumazenil] (1.6 µM),4.28,3.54
C[C@@H]1CCC2[C@@H](C)[C@@H](O)O[C@@H]3OC4(C)CC[C@@H]1[C@@]23OO4 (stereo partly drawn) [Dihydroartemisinin] (13.2 µM),10.7 (active),16.7 (active)
NC(N)=NCC1COC2(CCCCC2)O1 (stereo not drawn) [Guanadrel] (140.7 µM),2.66,2.51
CCN(CC)C(=O)N1CCN(C)CC1 [Diethylcarbamazine] (6.3 µM),2.96,2.16
CCCCNc1cc(C(=O)O)cc(S(N)(=O)=O)c1Oc1ccccc1 [Bumetanide] (1 µM),3.62,2.57
CS(=O)(=O)OCCCCOS(C)(=O)=O [Busulfan] (1.4 µM),2.31,2.95
Cc1ccc(NC(=O)c2ccc(CN3CCN(C)CC3)cc2)cc1Nc1nccc(-c2cccnc2)n1 [Imatinib] (14 µM),4.06,6.84
O=c1[nH]cc(F)c(=O)[nH]1 [5-Fluorouracil] (2.5 µM),7.34 (active),16.5 (active)
CC/C(=C(\c1ccccc1)c1ccc(OCCN(C)C)cc1)c1ccccc1 [Tamoxifen] (6.7 µM),2.61,2.63
CC(C)NCC(O)c1ccc(O)c(O)c1 (stereo not drawn) [Isoproterenol] (11.8 µM),3.12,4.76
O=[N+]([O-])c1cnc(CO)n1CCO [Hydroxymetronidazole] (58.4 µM),2.36,3.44
CN(Cc1cnc2nc(N)nc(N)c2n1)c1ccc(C(=O)N[C@@H](CCC(=O)O)C(=O)O)cc1 [Methotrexate] (0.44 µM),9.23 (active),17.5 (active)
CC(C)(Oc1ccc(Cl)cc1)C(=O)O [Clofibric Acid] (368 µM),3.07,2.64
COCCCC/C(=N\OCCN)c1ccc(C(F)(F)F)cc1 [Fluvoxamine] (3.9 µM),2.43,2.47
C=CC[C@@H]1/C=C(\C)C[C@H](C)C[C@H](OC)[C@H]2O[C@@](O)(C(=O)C(=O)N3CCCC[C@H]3C(=O)O[C@H](/C(C)=C/[C@@H]3CC[C@@H](O)[C@H](OC)C3)[C@H](C)[C@@H](O)CC1=O)[C@H](C)C[C@@H]2OC [Tacrolimus] (0.09 µM),2.64,2.28
CO[C@H]1/C=C/O[C@@]2(C)Oc3c(C)c(O)c4c(c3C2=O)C2=NC3(CCN(CC(C)C)CC3)NC2=C(NC(=O)/C(C)=C\C=C\[C@H](C)[C@H](O)[C@@H](C)[C@@H](O)[C@@H](C)[C@H](OC(C)=O)[C@@H]1C)C4=O [Rifabutin] (0.89 µM),6.13,3.99

SMILES,perturbation Mahalanobis distance [1],perturbation Mahalanobis distance [2]
CNC1(C)C2CCC(C2)C1(C)C (stereo not drawn) [Mecamylamine] (3.6 µM),2.25,3.11
OC(CCN1CCCCC1)(c1ccccc1)C1CCCCC1 (stereo not drawn) [Trihexyphenidyl] (3.3 µM),1.96,2.42
O=C(O)P(=O)(O)O [Foscarnet] (887 µM),3.95,2.62
CN(CCOc1ccc(CC2SC(=O)NC2=O)cc1)c1ccccn1 (stereo not drawn) [Rosiglitazone] (4.2 µM),2.03,3.13
CCN(CC)C(=S)SSC(=S)N(CC)CC [Disulfiram] (6.7 µM),2.16,3
CN1C(CCl)Nc2cc(Cl)c(S(N)(=O)=O)cc2S1(=O)=O (stereo not drawn) [Methyclothiazide] (0.5 µM),2.69,2.45
NC12CC3CC(CC(C3)C1)C2 [Amantadine] (19.85 µM),2.66,3.87
COc1cnc(NS(=O)(=O)c2ccc(N)cc2)nc1 [Sulfameter] (322.8 µM),6.64,3.67
Cc1nnc(C(=O)NC(C)(C)C2=N/C(=C(\O)NCc3ccc(F)cc3)C(=O)C(=O)N2C)o1 [Raltegravir] (22.5 µM),6.75,4.95
C#CCN(C)Cc1ccccc1 [Pargyline] (1.9 µM),3.93,3.63
C[N+](C)(C)CCOC(=O)CCC(=O)OCC[N+](C)(C)C [Succinylcholine Chloride] (12.65 µM),2.23,2.84
OCCN1C[C@H](O)[C@@H](O)[C@H](O)[C@H]1CO [Miglitol] (45.4 µM),1.78,2.1
O=C1[C@H](CC[C@H](O)c2ccc(F)cc2)[C@@H](c2ccc(O)cc2)N1c1ccc(F)cc1 [Ezetimibe] (0.87 µM),3.59,2.59
OCCN(CCO)c1nc(N2CCCCC2)c2nc(N(CCO)CCO)nc(N3CCCCC3)c2n1 [Dipyridamole] (19.8 µM),2.41,3.01
CN/C(=C\[N+](=O)[O-])NCCSCc1csc(CN(C)C)n1 [Nizatidine] (7.5 µM),2.51,2.13
Nc1cc(N2CCCCC2)nc(N)[n+]1OS(=O)(=O)[O-] [Minoxidil Sulfate] (4.3 µM),3.4,3.55
NC(=O)[C@@H]1CSSCCC(=O)N[C@@H](CCCCN=C(N)N)C(=O)NCC(=O)N[C@@H](CC(=O)O)C(=O)N[C@@H](Cc2c[nH]c3ccccc23)C(=O)N2CCC[C@H]2C(=O)N1 [Eptifibatide] (5.3 µM),2.23,2.48
CCCc1nn(C)c2c(=O)[nH]c(-c3cc(S(=O)(=O)N4CCN(C)CC4)ccc3OCC)nc12 [Sildenafil] (0.53 µM),3.27,4.22
CCCc1cc(=O)[nH]c(=S)[nH]1 [Propylthiouracil] (90 µM),2.49,2.52
Cc1ccccc1C(=O)Nc1ccc(C(=O)N2CCC[C@@H](O)c3cc(Cl)ccc32)c(C)c1 [Tolvaptan] (11.1 µM),2.12,6.06
CCCCC(F)(F)[C@@]1(O)CC[C@H]2[C@@H](CC(=O)[C@@H]2CCCCCCC(=O)O)O1 [Lubiprostone] (64 µM),2.4,2.48
CN1CCN(CCCN2c3ccccc3Sc3ccc(C(F)(F)F)cc32)CC1 [Trifluoperazine] (0.12 µM),1.97,3.67
CC1(C)N=C(N)N=C(N)N1c1ccc(Cl)cc1 [Cycloguanil] (3.4 µM),2.56,2.22
CC(=O)/C(C#N)=C(\O)Nc1ccc(C(F)(F)F)cc1 [Teriflunomide (A77 1726)] (66.9 µM),4.02,2.47
Cc1nc2n(c(=O)c1CCN1CCC(c3noc4cc(F)ccc34)CC1)CCCC2 [Risperidone] (73 µM),2.9,2.4
CNCCCC12CCC(c3ccccc31)c1ccccc12 [Maprotiline] (10.8 µM),3.39,6.41
COCc1c(C(C)C)nc(C(C)C)c(/C=C/[C@@H](O)C[C@@H](O)CC(=O)O)c1-c1ccc(F)cc1 [Cerivastatin] (0.46 µM),13.3 (active),13.1 (active)

# Source: the supplement of paper PMC6853941
